Assay results taken from the supplement of paper PMC6555819.

test system: LXRb homodimer (NR concentration 270 nM); assay: PBM binding z-score (relative to random genomic background probes); higher = stronger binding; sequences stand for … in GC…GCGATTGACAGCGTAGAATGAAGG
How it was run: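 Regression normalization was applied to scanned fluorescence from custom Agilent 4×180K protein-binding microarrays. Before scanning, arrays were incubated 1 h with ligand-free nuclear receptor dimers, and binding was detected with antibodies against each partner (one per run). Binding z-scores use the random background probes as reference.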

First: ATCGAAAGGTCGTGAGGTGTGTATACAGAAAGGC
Second: GGAACGAGGGCAAAGGTGATAGCATCTGTCGACG
The PBM binding z-score of the first is higher: 0.423 for the first, -0.651 for the second.

First: ATATGGAGGTTAAGGGTCATTCAGGTTGGTTCGC
Second: ATCGAAAGGTCGTGAGGTGACTATACAGAAAGGC
The PBM binding z-score of the first is higher: 1.77 for the first, 0.557 for the second.

First: CGTCAAAGTTCAACTAAGGTAACTTAAAGCACGC
Second: CGGCCAAGGTCAAAGGTCAGTGAAGAGATGACGG
The PBM binding z-score of the first is higher: 1.95 for the first, 1.33 for the second.

Compared with ATCTCTAGGTAAAGGTCAGTGAAAGATCGATAGA, CGTCCAAGGTCATAAGAGGTCAGTGAAGACAGAT is higher in PBM binding z-score: 1.54 for the first, 2.11 for the second.

First: CCTAGTTGGCCAAGGTCACACACGCTATAGGTAC
Second: CCTTACGGGTCACGGGGTTATAGCACGACGAGCG
The PBM binding z-score of the first is higher: 0.597 for the first, 0.272 for the second.

First: TAGCCTAGGTCATTCAGGGGTCAGTATAGAAAGC
Second: TCTAGTTGGTTACGGAGGTCACACACGACGGGTA
The PBM binding z-score of the first is higher: 2.32 for the first, 1.06 for the second.

First: AATACAGGGTCGCTAGGCCAGAGTAGGTACGAAT
Second: ATACCAAGGTGATCGTGAGTTCGTTGATACTAAC
The PBM binding z-score of the first is higher: -0.053 for the first, -0.366 for the second.

Compared with CGTCCAAGGTCAATGCTAGGTCACTGAAAGCATT, TTACCAAGGTCAGCTGAGGTCGTTGATCCAACTC is lower in PBM binding z-score: 0.791 for the first, 0.419 for the second.

Going from ATCGAAAGGTCGACGAGTTGAGTATACACCGTTT to TTACAAAGGTGAGCTGAGGTCGTTGATCCAACTC, the PBM binding z-score falls from 0.676 to -0.674.

Going from GGAACGAGGGCATTCGAGTTGATAGCATGGCGAT to CCGACTGGGGCAAAGGTTACCACACTCAGTACGA, the PBM binding z-score falls from -0.345 to -0.702.

Compared with CGTCAAAGTTCAACTAATGTAACGTAAAGCACGC, CCTTACGGGTCACTCTAGGTTATAGCATCGGAGT is lower in PBM binding z-score: 2.34 for the first, 0.329 for the second.
